Here are results for 40 sequences from the supplement of paper PMC6555819.

This assay relates to VDR:RXRa (NR concentration 270 nM, RXRa partner concentration 90 nM). Description: PBM binding z-score (relative to random genomic background probes); higher = stronger binding; sequences stand for … in GC…GCGATTGACAGCGTAGAATGAAGG
As to the method: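 Protein-binding microarray (Agilent 4x180K custom design, double-stranded 60-nt probes: 5' GC cap, 34-nt variable region, 24-nt constant primer region; full probe sequence given). Purified or IVT nuclear receptor:RXRα heterodimers (3:1 NR:RXRα, mostly 270:90 nM) or homodimers were incubated for 1 h in PBS with 2% milk and no ligand, then detected with Alexa488 antibodies. Fluorescence from o1-orientation probes (~5 replicates averaged) was converted to z-scores against 500 random hg19 background probes. Variable regions are seed direct-repeat (DR0–DR5) sites, all their single-nucleotide variants and half-site ablations.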
CCTACTGTGCCACGAAAGGTCATTGATTCAGTGA: the PBM binding z-score is 4.38. The figure for ATCTCTAGGTAAGCCTCAGTTCAGTGAAGAACGC is 0.546; for CAAACTAGGGCACGAAAGGTCAAAGTCGAATGAC it is 5.32; for TCATATAGGAAAACAGGTGAAAGTCCGTAAGTTA it is 1. The figure for TCTCGGAGGACACGAAAGGTCAGAGCACGACATC is 3.41; for AGTCAAAGTTCACTATGTAACGTAAGATTCAGCT it is 3.89; for TCTCGGAGGACACGAAAGTTCAGAGCTCGACATC it is 2.25. The figure for TCTTGTAGATCAATAGAGGTGAAGAAAGTGCGCT is 0.991. In turn, CGTCCAAGGTCAATGCTAGGTCAGTAAAAGCATT registered a PBM binding z-score of 4.76. The figure for ATCTCTAGGTAAAGATAGTTCAATGAATGCAAAT is 1.61; for CGTCCAAGGTCAGCAGGGCAGTGAAAGCGACGTG it is 2.87; for CAGCCTAGGTCACGGCCAGTATAGGAGGAACGTT it is 2.68. The figure for ACAGACAGGTGAGTAAAGGTAACTCAGCTGGACG is -0.139; for ATCGAAAGGTCGTGGTGAGTATAGAGAAAGGGAA it is 3.85. With TTACCAAGGTGAAAGGTGGTTGATGCACGCCTTG, the PBM binding z-score was determined as 0.184.

As for CCGACTGGGGCAGAAATGTTACCATACCATCCGG, the PBM binding z-score is -0.557.

Turning to GAGACTGGGGCATCAGCAGGTTACCATAACTTAA, the PBM binding z-score worked out at 0.317. The figure for AGAATGAGGTTACCAAAGACCAGGGAAACGCTTG is 1.32; for GCTAGCGGGCCATTTGGGTCACTCAATGACGGGC it is 0.753.

With CCGACTGCGGCAAGGTTACCATAACGCACAGCCA, the PBM binding z-score amounted to 0.302. As to CCGACTGGGGCAAAGGTTACCTTACTCAGTACGA, the PBM binding z-score is 1.21. The figure for TCTCGGAGCACACGAAAGGTCAGAGCTCGACATC is 2.26; for CCTATTAGTTGACCATAAGGACAACCGAAGCTCG it is 1.07; for GCTCGGACGACAAGGTCAGAGCTTTGTCCGTAGA it is 1.4. CGAACTGGGTCATCCAGGACAGTGAATACATTGA returned a PBM binding z-score of 4.54.

GGAACGAGGACATTCGAGTTGATAGCATGGCGAT registered a PBM binding z-score of 0.922.

TCTAGTTGATCAAAGGTCACACACTCGAAATGCG gave a PBM binding z-score of 5.05. The figure for TAGCCTAGGTCAGATCGGGCCAGTGTACGCTATA is 0.494; for AGTCAACGTTCATCTAGGTAACGTAAGATATGCT it is -0.0927; for CCTCGGAGGACAACAGGAGGTCAGGGCTGCCAGA it is 1.62.

Consider AGAAGGAGGTTAAGATCAGGGAAACAGAATACAT, for which the PBM binding z-score was 0.978. The figure for GCTGCTAGGTCAGGTTGGTCAGCTCACGGGTACG is 0.52. As to CCTACTGGGCCACGGTCATTGATCAGTCAAAGCA, the PBM binding z-score is -0.388. The figure for CGAACGAGGGCATGACTTGATAGCAAATGCCGAT is 0.573; for CACACAGGGTCAGCTAGGCCAGAGTAGGGACGGC it is 3.8; for TTATATAGGTAAAGGTGAAAGTCGAACGATATGA it is 1.07.

Turning to ATACCGAGGTGATCGTGAGGTCGTTGATACTAAC, the PBM binding z-score came out at 3.69. The sequence CGTCCAAGGTCAAGGTCAGTGTAAGAGACTCGAA displayed a PBM binding z-score of 4.67.

The sequence TTACCAAGTTGAAAGGTCGTTGATGCACGCCTTG came in with a PBM binding z-score of 2.65.

As for ACTAGCAGACCAAGTTTGGGTCACTCAAACAAAG, the PBM binding z-score is 0.245.
